In the supplement of paper PMC9588786:
Where a name gives a salt, the structure may show the parent alone. ± gives the standard deviation of the averaged measurements.

System: HT-1080
Experiment: relative cell viability with RSL3 co-treatment (fraction of control); higher = stronger protection from RSL3-induced ferroptosis (higher viability)
Details: 10 µM
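Also: viability read as CCK-8 absorbance at 450 nm in cells co-exposed to the GPX4 inhibitor RSL3, relative to a 0.01% DMSO vehicle control.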

SMILES | relative cell viability
Nc1ccc(C(=O)Nc2cccc(-c3nc(N4CCOCC4)c4oc5ncccc5c4n3)c2)cn1 | 0.303 ± 0.067
COc1cc(N2CCC(N3CCN(C)CC3)CC2)ccc1Nc1ncnc(Nc2ccccc2S(=O)(=O)C(C)C)n1 | 0.807 ± 0.023
CCn1c(-c2nonc2N)nc2c(C#CC(C)(C)O)ncc(OC[C@H]3CCCNC3)c21 | 0.563 ± 0.18
Cc1[nH]c(/C=C2\C(=O)Nc3ccc(S(=O)(=O)Cc4c(Cl)cccc4Cl)cc32)c(C)c1C(=O)N1CCC[C@@H]1CN1CCCC1 | 0.19 ± 0.046
CC(=O)Nc1cccc(-n2c(=O)n(C3CC3)c(=O)c3c(Nc4ccc(I)cc4F)n(C)c(=O)c(C)c32)c1 | 0.78 ± 0.052
COCC(=O)NC/C=C/c1ccc2ncnc(Nc3ccc(Oc4ccc(C)nc4)c(C)c3)c2c1 | 0.647 ± 0.095
O=C(Nc1c[nH]nc1-c1nc2ccc(CN3CCOCC3)cc2[nH]1)NC1CC1 | 0.35 ± 0.14
CCc1cccc(CC)c1NC(=O)N1Cc2[nH]nc(NC(=O)c3ccc(N4CCN(C)CC4)cc3)c2C1 | 0.53 ± 0.087
CN1CC[C@H](c2c(O)cc(O)c3c(=O)cc(-c4ccccc4Cl)oc23)[C@H](O)C1 [Flavopiridol (Alvocidib)] | 0.49 ± 0.13
CC(C)(O)CNc1ncc(-c2ccnc(Nc3ccnc(Cl)c3)n2)c(CC2CC2)n1 | 0.503 ± 0.031
Cc1cc(C(=O)NOCCO)c(Nc2ccc(I)cc2F)n(C)c1=O | 0.793 ± 0.16
COc1ccc(S(=O)(=O)N(C(C)=O)c2ccccc2/C=C/c2cc[n+]([O-])cc2)cc1 | 0.633 ± 0.015
O=C1c2ccc(Nc3ccc(F)cc3F)cc2CCc2ccc(OC[C@H](O)CO)cc21 [Skepinone-L] | 0.513 ± 0.12
CC[C@H](Nc1ncnc2[nH]cnc12)c1nc2cccc(F)c2c(=O)n1-c1ccccc1 [Idelalisib (CAL-101, GS-1101)] | 0.753 ± 0.031
O=C(Nc1cc(C(F)(F)F)cc(C(F)(F)F)c1)c1cc(Cl)ccc1O | 0.537 ± 0.06
Cc1cnc(Nc2ccc(N3CCN(C)CC3)cc2)nc1Nc1cccc(S(=O)(=O)NC(C)(C)C)c1 | 0.223 ± 0.061
O=c1cc(-c2cccc3c2Sc2ccccc2S3)oc(N2CCOCC2)c1 | 0.57 ± 0.21
CNC(=O)c1ccccc1Sc1ccc2c(/C=C/c3ccccn3)n[nH]c2c1 [Axitinib] | 0.63 ± 0.22
Nc1nc(N)c(N=O)c(OCC2CCCCC2)n1 | 0.82 ± 0.01
CNC(=O)c1cc(COc2nnc(Nc3ccc(Cl)cc3)c3ccoc23)ccn1 [Telatinib] | 0.623 ± 0.057
COC(=O)c1ccc2c(c1)NC(=O)/C2=C(\Nc1ccc(N(C)C(=O)CN2CCN(C)CC2)cc1)c1ccccc1 [Nintedanib (BIBF 1120)] | 0.9 ± 0.12

SMILES | relative cell viability
CCC(=O)Nc1cccc(Oc2nc(Nc3ccc(N4CCN(C)CC4)cc3OC)ncc2Cl)c1 | 0.803 ± 0.097
N[C@@H]1CCCN(c2c(/C=C3\SC(=O)NC3=O)cccc2-c2ccccc2)C1 | 0.697 ± 0.13
Cc1ccc(C(=O)Nc2ccc(CN3CCN(C)CC3)c(C(F)(F)F)c2)cc1C#Cc1cnc2[nH]ncc2c1 [GZD824 Dimesylate] | 0.553 ± 0.031
COc1ccc(-c2cc3c(C)nc(N)nc3n([C@H]3CC[C@H](OCCO)CC3)c2=O)cn1 | 0.597 ± 0.16
Cn1cnc(N)c2ncnc1-2 [3-Methyladenine (3-MA)] | 0.76 ± 0.078
C[C@H](NC(=O)/C(C#N)=C/c1cccc(Br)n1)c1ccccc1 | 0.807 ± 0.13
N=C(N)NC(=N)NCCc1ccccc1 [Phenformin HCl] | 0.877 ± 0.042
CS(=O)(=O)N1CCc2c(-c3cnc(N)nc3)nc(N3CCOCC3)nc21 | 0.85 ± 0.061
CN1CCCN(C(=O)c2cccc(-c3ccc(/C=C4/C(=O)Nc5ccc(Cl)cc54)o3)c2)CC1 | 0.743 ± 0.061
COc1ccc(S(=O)(=O)N(CCO)c2ccccc2CN(C)C/C=C/c2ccc(Cl)cc2)cc1 [KN-93 Phosphate] | 0.813 ± 0.011
NC(=O)Nc1sc(-c2ccc(F)cc2)cc1C(N)=O | 0.87 ± 0.046
CCN(C)S(=O)(=O)Nc1ccc(F)c(C(=O)c2c[nH]c3ncc(-c4cnc(C5CC5)nc4)cc23)c1F | 0.71 ± 0.017
Cc1ccc(NC(=O)c2cccc(N(C)C)c2)cc1NC(=O)c1ccc(O)cc1 | 0.587 ± 0.15
CN1CCC(Nc2nc(Nc3ccc(Oc4ccccc4)cc3)c3c(=O)[nH]cc(Br)c3n2)CC1 | 0.68 ± 0.087
C=CC(=O)Nc1cccc(Nc2nc(Nc3ccc(OCCOC)cc3)ncc2F)c1 | 0.563 ± 0.078
C=CC(=O)Nc1ccc2ncnc(Nc3ccc(OCc4cccc(F)c4)c(Cl)c3)c2c1 | 1.01 ± 0.01
O=C(Nc1cccc(Nc2ncc(Br)c(NCCc3cnc[nH]3)n2)c1)N1CCCC1 | 0.743 ± 0.04
CCn1c2ccccc2c2cc(Nc3ccnc(NCCCN4CCOCC4)n3)ccc21 | 0.64 ± 0.089
N#CCNC(=O)c1ccc(-c2ccnc(Nc3ccc(N4CCOCC4)cc3)n2)cc1 [Momelotinib (CYT387)] | 0.4 ± 0.075
COc1cc2nccc(Oc3ccc(NC(=O)C4(C(=O)Nc5ccc(F)cc5)CC4)cc3)c2cc1OC [Cabozantinib malate (XL184)] | 0.8 ± 0.017
O=C(/C=C/c1ccc(O)c(O)c1)c1ccc(O)cc1O [Butein] | 0.74 ± 0.075

SMILES | relative cell viability
Cn1ncc(Cl)c1-c1cc(C(=O)N[C@H](CN)Cc2ccc(F)c(F)c2)oc1Cl | 0.753 ± 0.07
COc1cc2c(Oc3ccc(NC(=O)C4(C(=O)Nc5ccc(F)cc5)CC4)cc3F)ccnc2cc1OCCCN1CCOCC1 | 0.287 ± 0.064
O=C(/C=C/c1ccc2ccccc2n1)c1ccncc1 | 0.64 ± 0.075
Oc1cccc(-c2nc(N3CCOCC3)c3oc4ncccc4c3n2)c1 | 0.75 ± 0.044
CNC(=O)c1cc(Oc2ccc(NC(=O)Nc3ccc(Cl)c(C(F)(F)F)c3)c(F)c2)ccn1 [Regorafenib (BAY 73-4506)] | 0.483 ± 0.086
COc1cc(OC)c(/C=C/S(=O)(=O)Cc2ccc(OC)c(NCC(=O)O)c2)c(OC)c1 | 0.7 ± 0.026
C=CC(=O)Nc1cccc(Nc2nc(Nc3ccc(NC4CN(CCF)C4)cc3OC)ncc2C(F)(F)F)c1 | 0.443 ± 0.068
COc1cc2nccc(Oc3ccc(NC(=O)C4(C(=O)Nc5ccc(F)cc5)CC4)cc3)c2cc1OC | 0.7 ± 0.21
COc1cccc(-n2c(=O)[nH]c3cc(Cl)n(-c4ccc(-c5cccc(OC)c5O)cc4)c3c2=O)c1 | 0.807 ± 0.081
O=C(c1ccc(Nc2nccc(-c3cc4ccccc4s3)n2)cc1)N1CCC(N2CCCC2)CC1 [IKK-16 (IKK Inhibitor VII)] | 0.277 ± 0.038
CS(=O)(=O)c1ccc(-c2cnc(N)c(C(=O)Nc3ccccc3)n2)cc1 | 0.713 ± 0.05
Cn1cnc2c(F)c(Nc3ccc(Br)cc3F)c(C(=O)NOCCO)cc21 | 0.827 ± 0.097
COc1cc2c(c(OC)c1OC)-c1c(cc3c(c1OC)OCO3)CC(C)C(C)C2 (configuration not stated) [Schisandrin B (Sch B)] | 1.01 ± 0.17
O=C(c1ccc(/C=C/c2n[nH]c3ccccc23)cc1)N1CCNCC1 | 0.773 ± 0.076
COc1cc(Nc2c(C#N)cnc3cc(OCCCN4CCN(C)CC4)c(OC)cc23)c(Cl)cc1Cl [Bosutinib (SKI-606)] | 0.867 ± 0.035
COc1cc(N2CCC(N)CC2)ccc1Nc1ncc(Cl)c(-c2c[nH]c3ccccc23)n1 | 0.24 ± 0.062
COc1cc(Nc2ncc(F)c(Nc3ccc4c(n3)N(COP(=O)(O)O)C(=O)C(C)(C)O4)n2)cc(OC)c1OC [Fostamatinib (R788)] | 0.6 ± 0.017
O=C(NOCC1CC1)c1ccc(F)c(F)c1Nc1ccc(I)cc1Cl | 0.693 ± 0.2
CC(=O)c1c(C)c2cnc(Nc3ccc(N4CCNCC4)cn3)nc2n(C2CCCC2)c1=O | 0.623 ± 0.074
CC(C)(C)c1cc(NC(=O)Nc2ccc(-c3cn4c(n3)sc3cc(OCCN5CCOCC5)ccc34)cc2)no1 [Quizartinib (AC220)] | 0.473 ± 0.04
